According to PubChem BioAssay:
Records with an inconclusive call do not appear. For part of these data: Measured potencies and affinities stand elsewhere. Calls of active or inactive are those of the source.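 Rule for the calls, unless noted: active = normalized viability below 100% at a tested concentration; inactive = the rest.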

Columns and labels:
[1] = polyglutamine-triggered caspase-3 activation inhibitors, cell-based (AID 1583); settings: polyglutamine-induced caspase-3 activation, cell assay; stronger effect = higher value;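 tested at 10 µM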
[2] = suppressors of polyQ aggregation in yeast, 75Q-TubU reporter (AID 1593); settings: Yeast 75Q polyglutamine aggregation reporter
[3] = rescue of polyQ-huntingtin neuronal dysfunction in worms, whole organism, C. elegans mechanosensory neurons, N-terminal huntingtin (AID 1599); settings: touch response, stronger effect = higher value
[4] = inhibitors of mitochondrial cytochrome c release, biochemical, purified mitochondria (AID 1603); settings: stronger effect = lower value;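 note: mouse liver mitochondria challenged with calcium chloride; signal normalized to the plate average as 100%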
[5] = inhibitors of polyQ protein aggregation (AID 1604); settings: polyglutamine-induced protein aggregation inhibition assay; stronger effect = higher value; tested at 2.5 µM
[6] = enhancers of glutamate uptake in motor neurons, MN-1 cell line (AID 1612); settings: MN-1 motor neuron cells, stronger effect = higher value;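 note: tested at 1 µM final; 0% = mean of DMSO vehicle wells on each plate; positive means more glutamate uptake than control and negative means less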
[7] = reducers of polyQ inclusions in PC12 cells, cell-based, NGF-treated PC12, GFPQ80 (AID 1614); settings: PC12 NGF-treated GFP-polyQ80 inclusion reduction;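 note: lower means fewer inclusions and 0 means no inclusions at all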
[8] = suppressors of polyglutamine aggregation in yeast, 75Q-TubH (AID 1616); settings: S. cerevisiae 75Q-TubH polyglutamine aggregation suppression; stronger effect = higher value
[9] = growth inhibition of DIPG glioma cells, dose response, cell-based, JHH-DIPG-1, MIPE4.0, CellTiter-Glo, qHTS (AID 1347062; cut-off not given, nearly all actives have AC50 up to about 27 µM;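 for AC50: cells exposed to compound for two days before readout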); settings: JHH-DIPG-1 viability, CellTiter-Glo ATP luminescence
[10] = growth inhibition of DIPG glioma cells, dose response, cell-based, SU-DIPG-IV, MIPE4.0, CellTiter-Glo, qHTS (AID 1347063; cut-off not given, nearly all actives have AC50 up to about 30 µM;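 note: compound exposure lasted 48 hours before the viability readout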); settings: SU-DIPG-IV viability, CellTiter-Glo ATP luminescence
[11] = SU-DIPG-VI glioma cell viability, MIPE4.0 library, CellTiter-Glo luminescence, qHTS (AID 1347066; cut-off not given, nearly all actives have AC50 up to about 30 µM;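 note: cells exposed to compound for 48 hours before readout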); settings: CellTiter-Glo ATP luminescence
[12] = SU-DIPG-XXV glioma cell viability, MIPE5.0 library, qHTS (AID 1347068; cut-off not given, nearly all actives have IC50 up to about 30 µM;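 for IC50: cells exposed to compound for 48 hours before viability readout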)
[13] = growth inhibition of DIPG glioma cells, dose response, cell-based, SU-DIPG-XIII, MIPE5.0, CellTiter-Glo, qHTS (AID 1347064; cut-off not given, nearly all actives have AC50 up to about 23 µM); settings: SU-DIPG-XIII viability, CellTiter-Glo ATP luminescence
[14] = viability loss in pontine glioma line – cell-based, SU-DIPG-XXV, MIPE5.0, CellTiter-Glo, qHTS, dose response (AID 1347065; cut-off not given, nearly all actives have AC50 up to about 26 µM;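 note: cells exposed to compound for 48 hours before ATP readout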); settings: CellTiter-Glo ATP luminescence
[15] = JHH-DIPG-1 glioma cell viability, MIPE5.0 library, CellTiter-Glo luminescence, qHTS (AID 1347067; cut-off not given, nearly all actives have AC50 up to about 26 µM;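 note: cells exposed to compound for 48 hours before readout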); settings: JHH-DIPG-1 glioma viability, CellTiter-Glo ATP luminescence
[16] = sensitizers of A549 cells to miR-34 induction, primary screen, imaging, A549 dox-inducible miR-34, nuclei and caspase counts (AID 1347080;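 active = compounds whose cell count with miR-34 switched on is under 0.7 times the count with it off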); settings: A549 miR-34 inducible, Hoechst nuclei count, 48 h
[17] = survival rescue of mitochondrial mutant cells in low glucose, primary screen, MELAS cybrids, Rieske KO mouse fibroblasts, CellTiter-Glo (AID 1508586;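 active = mean z-score across replicates of 1.96 or higher in either the MELAS or the Rieske mutant cell line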;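 note: z relative to plate mean and SD of compound and empty wells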)
[18] = ovarian cancer cell viability with rucaparib, profiling panel, oncology-focused library, rucaparib conditional (AID 1508598); settings: patient-derived ovarian cancer cells, CellTiter-Glo viability, 144 h, stronger effect = lower value
[19] = stronger effect = lower value, cell number ratio, induced over uninduced
[20] = measured here: relative caspase fold change +Dox/-Dox
[21] = measured here: total cells with miR-34 induction, stronger effect = lower value
[22] = measured here: total cells without miR-34 induction
[23] = MELAS cybrid survival, CellTiter-Glo 48 h, stronger effect = higher value
[24] = Rieske KO mouse fibroblast survival, CellTiter-Glo 72 h

## COc1ccc2c(c1OC)C(=O)OC2[C@H]1c2c(cc3c(c2OC)OCO3)CCN1C (some centres not stated)
[1]
  inhibition: -3.24%
[2]
  score: 1.28
[3]
  rescue above control: -2.5
[4]
  cytochrome c release ratio: 0.93
[5]
  inhibition of aggregation: 66.2%
[6]
  glutamate uptake change: -10.2%
[7]
  inclusion score: 2
[8]
  aggregation suppression score: 1.38
[9]
  AC50: 1.87 µM (active)

## C[C@@H](N)c1ccc(C(=O)Nc2ccnc3[nH]ccc23)cc1
[10]
  AC50: 0.418 µM (active)
[11]
  outcome: inactive
[12]
  IC50: 18.6 µM (active)

## N#Cc1ccc(Oc2ccc3c(c2)COB3O)cc1
[10]
  outcome: inactive
[13]
  outcome: inactive
[14]
  outcome: inactive
[11]
  outcome: inactive
[12]
  outcome: inactive

## COCCOC(=O)C1=C(C)NC2=C(C(=O)CC(c3ccccc3OC)C2)C1c1cccc(O)c1 (configuration not stated)
[9]
  outcome: inactive
[11]
  outcome: inactive
[12]
  outcome: inactive

## COc1ccc(CCC(=O)Nc2nc3ccc(Cl)cc3s2)cc1OC
[9]
  outcome: inactive
[15]
  outcome: inactive
[12]
  outcome: inactive
[16]; [19]
  fold change: 0.879 (inactive)
[16]; [20]
  fold change: 0.345
[16]; [21]
  cell count: 7570
[16]; [22]
  cell count: 8610
[17]; [23]
  z-score: 1.34 (inactive)
[17]; [24]
  z-score: -0.214

## C[C@@H]1CCNC(=O)c2cc3ccc(C(=O)Nc4nc5ccccc5n4CCCN(C)C)cc3n21
[13]
  outcome: inactive

## CC(C)(C)Cn1c(N)nc2ccc(-c3[nH]c(C(C)(C)C)nc3-c3ccc(F)cc3)nc21
[10]
  AC50: 26.4 µM (active)
[14]
  AC50: 26.3 µM (active)
[11]
  AC50: 20.9 µM (active)
[15]
  AC50: 20.9 µM (active)
[16]; [19]
  fold change: 0.962 (inactive)
[16]; [20]
  fold change: 0.864
[16]; [21]
  cell count: 5480
[16]; [22]
  cell count: 5700
[17]; [23]
  z-score: -0.234 (inactive)
[17]; [24]
  z-score: 0.553
[18]; at 0.000305 µM, OCI-C5x cells, with rucaparib 10 µM, 100% = cells with rucaparib alone
  viability: 114% (inactive)
[18]; at 0.000305 µM, OCI-C5x cells, without rucaparib
  viability: 115% (inactive)
[18]; at 0.000305 µM, OCI-P5x cells, with rucaparib 20 µM, 100% = cells with rucaparib alone
  viability: 99.8% (active)
[18]; at 0.000305 µM, OCI-P5x cells, without rucaparib
  viability: 104% (inactive)
[18]; at 0.00122 µM, OCI-C5x cells, with rucaparib 10 µM, 100% = cells with rucaparib alone
  viability: 112% (inactive)
[18]; at 0.00122 µM, OCI-C5x cells, without rucaparib
  viability: 110% (inactive)
[18]; at 0.00122 µM, OCI-P5x cells, with rucaparib 20 µM, 100% = cells with rucaparib alone
  viability: 101% (inactive)
[18]; at 0.00122 µM, OCI-P5x cells, without rucaparib
  viability: 107% (inactive)
[18]; at 0.00488 µM, OCI-C5x cells, with rucaparib 10 µM, 100% = cells with rucaparib alone
  viability: 110% (inactive)
[18]; at 0.00488 µM, OCI-C5x cells, without rucaparib
  viability: 121% (inactive)
[18]; at 0.00488 µM, OCI-P5x cells, with rucaparib 20 µM, 100% = cells with rucaparib alone
  viability: 108% (inactive)
[18]; at 0.00488 µM, OCI-P5x cells, without rucaparib
  viability: 110% (inactive)
[18]; at 0.0195 µM, OCI-C5x cells, with rucaparib 10 µM, 100% = cells with rucaparib alone
  viability: 103% (inactive)
[18]; at 0.0195 µM, OCI-C5x cells, without rucaparib
  viability: 112% (inactive)
[18]; at 0.0195 µM, OCI-P5x cells, with rucaparib 20 µM, 100% = cells with rucaparib alone
  viability: 103% (inactive)
[18]; at 0.0195 µM, OCI-P5x cells, without rucaparib
  viability: 107% (inactive)
[18]; at 0.0781 µM, OCI-C5x cells, with rucaparib 10 µM, 100% = cells with rucaparib alone
  viability: 96.9% (active)
[18]; at 0.0781 µM, OCI-C5x cells, without rucaparib
  viability: 117% (inactive)
[18]; at 0.0781 µM, OCI-P5x cells, with rucaparib 20 µM, 100% = cells with rucaparib alone
  viability: 101% (inactive)
[18]; at 0.0781 µM, OCI-P5x cells, without rucaparib
  viability: 109% (inactive)
[18]; at 0.313 µM, OCI-C5x cells, with rucaparib 10 µM, 100% = cells with rucaparib alone
  viability: 94.5% (active)
[18]; at 0.313 µM, OCI-C5x cells, without rucaparib
  viability: 121% (inactive)
[18]; at 0.313 µM, OCI-P5x cells, with rucaparib 20 µM, 100% = cells with rucaparib alone
  viability: 103% (inactive)
[18]; at 0.313 µM, OCI-P5x cells, without rucaparib
  viability: 105% (inactive)
[18]; at 1.25 µM, OCI-C5x cells, with rucaparib 10 µM, 100% = cells with rucaparib alone
  viability: 108% (inactive)
[18]; at 1.25 µM, OCI-C5x cells, without rucaparib
  viability: 140% (inactive)
[18]; at 1.25 µM, OCI-P5x cells, with rucaparib 20 µM, 100% = cells with rucaparib alone
  viability: 99.8% (active)
[18]; at 1.25 µM, OCI-P5x cells, without rucaparib
  viability: 104% (inactive)
[18]; at 5 µM, OCI-C5x cells, with rucaparib 10 µM, 100% = cells with rucaparib alone
  viability: 175% (inactive)
[18]; at 5 µM, OCI-C5x cells, without rucaparib
  viability: 175% (inactive)
[18]; at 5 µM, OCI-P5x cells, with rucaparib 20 µM, 100% = cells with rucaparib alone
  viability: 90.5% (active)
[18]; at 5 µM, OCI-P5x cells, without rucaparib
  viability: 92.5% (active)
